Assay outcomes (PubChem BioAssay)
Shown are actives, neighbours in structure and some others; about 2.5% of the full set was active somewhere.
MEKK2mut PB1 HTS: MEK5 binding signal on mutant MEKK2 PB1, primary screen, biochemical, multiplex bead flow cytometry, Alexa488-MEK5 | AID 1530, 2009 | percent response, % at 10 µM | Alexa488-MEK5 binding to MEKK2 mutant | 290,000 compounds, 0.35% hits; in the data active = percent response above about 24%, passing the limit was not always enough
MEKK2wt PB1 HTS: modulators of MEK5 binding to wildtype MEKK2, primary screen, biochemical, multiplex bead flow cytometry, Alexa488-MEK5. Mitogen-activated protein kinase kinase kinase 2 (Homo sapiens), Q9Y2U5. Alexa488-MEK5 binding to MEKK2 WT; actives lie on both sides. binding response (% of control), % at 10 µM. 290,000 compounds, 1.1% hits. AID 1531, 2009; in the data active = binding response below about 67% or above about 130%
MEKK3 PB1 HTS: modulators of MEKK3-MEK5 PB1 binding, primary screen, biochemical, wildtype MEKK3, multiplex bead flow cytometry, Alexa488-MEK5. Mitogen-activated protein kinase kinase kinase 3 (Homo sapiens), Q99759. 290,000 compounds, 1.4% hits. binding response (% of control), % at 10 µM. bead-based flow cytometry, Alexa488-MEK5 binding to MEKK3; actives lie on both sides; 0 = blocked by unlabeled MEK5, 100 = vehicle;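 active = binding response more than 3 SD above or below the average of its plate-row segment, actives on both sides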;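 note: Alexa488 bead fluorescence after subtracting the streptavidin-only scavenger bead signal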
UBC13 polyUb: UBC13 polyubiquitin chain formation inhibitors, primary screen, biochemical, TR-FRET, uHTS | Ubiquitin-conjugating enzyme E2 N (Homo sapiens), P61088 | inhibition, % at 20 µM | 330,000 compounds, 0.47% hits; in the data active = inhibition above about 45%, passing the limit was not always enough
Target sequence (P61088 whole entry, looked up): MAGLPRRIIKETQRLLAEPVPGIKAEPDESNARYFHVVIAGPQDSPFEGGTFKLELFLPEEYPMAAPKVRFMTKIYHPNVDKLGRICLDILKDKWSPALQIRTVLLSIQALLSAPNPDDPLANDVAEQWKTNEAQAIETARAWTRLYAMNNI
Rce1 inh: yeast Rce1p protease inhibitors, primary screen, biochemical, fluorescence, cell-free homogeneous; 290,000 compounds, 0.27% hits; calls only; AID 2563, 2010; yeast membranes, quenched prenylated peptide cleavage fluorescence; CAAX prenyl protease 2 (Saccharomyces cerevisiae (strain ATCC 204508 / S288c)), Q03530;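 active = fall in fluorescence gain of 50% or more versus controls, with final raw signal at or below 3038400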;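 note: plate controls were neutral control wells for no effect and wells lacking membranes for full effect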
* marks the source's active call; other numbers are inactive results; i = inactive; x = no result shown; + = active, no number; [ ] = remark or other dose.

SMILES	MEKK2mut PB1 HTS	MEKK2wt PB1 HTS	MEKK3 PB1 HTS	UBC13 polyUb	Rce1 inh
CC(=O)Oc1ccc(C(=O)Nc2ccc(S(=O)(=O)NCC3CCCO3)cc2)cc1 (configuration not stated)	5	99	102	6	+
CN1C(=O)CSc2ccc(NC(=O)N3CCC(N4CCCCC4)CC3)cc21	15	-1.0*	102	30	x
CCCN1CCN(C(=O)c2cc3c(s2)-c2ccccc2OC3)CC1	1	101	101	61*	i
CC(C)CN(C(=O)c1cccc(S(=O)(=O)N2CCN(c3ccc(F)cc3)CC2)c1)C1CCS(=O)(=O)C1 (configuration not stated)	x	x	x	4	i
Cc1cc(C(F)F)nn1CC(=O)Nc1cc([N+](=O)[O-])ccc1F	-1	96	97	12	i
COc1ccc(C2c3c(ncn(CCCO)c3=N)Oc3ccc4ccccc4c32)cc1 (configuration not stated)	19	136	98	-7	+
Cc1ccc2nc(-c3ccccc3)cn2c1	-2	94	96	11	+
COCCNC(=O)Cn1ccc2cc(S(=O)(=O)N3CCCCC3)ccc21	2	102	102	-3	i
O=[N+]([O-])c1c(NCCCO)cc(Sc2ccc(Cl)cc2)c2nonc12	-1	100	121	x	i
O=C(O)CCC(=O)Nc1ccccc1C(=O)N1CCN(c2ccc(Cl)cc2)CC1	-2	100	96	2	i
CC(=O)c1ccc(N2CCN(S(=O)(=O)c3cc4c(cc3C)NC(=O)CO4)CC2)cc1	-21	0.0*[inhibitor]	1.0*[inhibitor]	3	i
COc1cccc(CN(C(=O)c2cc3ccccc3oc2=O)C2CCS(=O)(=O)C2)c1 (configuration not stated)	4	98	100	-14	i
COc1cc(OC)cc(C(=O)NCc2n[nH]c(=S)n2-c2ccccc2)c1	-2	96	98	-3	i
Cc1[nH]c2ccccc2c1/C=N/Nc1ccc(F)cc1F	6	0.0*	131	x	x
O=C(NCCc1ccccn1)c1nc(Cn2cc(Br)cn2)no1	-2	99	104	-10	x
O=C(Cn1ncc2c([nH]c3ccccc32)c1=O)Nc1ccc(CN2CCCCC2)cc1	25*	147*	107	10	i
CCc1cc(=O)oc2c(C)c(OC(C)C(=O)NC3CC(C)(C)NC(C)(C)C3)ccc12 (configuration not stated)	-9	96	92	1	+
CN1/C(=C\C(=S)NC(=O)c2ccccc2Cl)C(C)(C)c2ccccc21	0	1.0*	86	-33	i
CCc1ccc(OCC(=O)NNC(=S)NC(=O)C2CC2)c(Br)c1	6	107	105	72*	i
COc1ccc(-c2nc3ccc(N4CCN(C)CC4)cc3c(=O)[nH]2)cc1	-11	90	88	-2	i
Cc1ccc(S(=O)(=O)Nn2c(O)c(C=C3N=c4ccccc4=N3)sc2=S)cc1	-3	83	99	-13	i
O=C(COc1ccc2c(-c3ccccc3)cc(=O)oc2c1)NCc1cccs1	5	4.0*	93	-11	i
COc1ccc(S(=O)(=O)N(C)C)cc1NCC(=O)Nc1ccc(Br)c(C)c1	x	x	x	-5	i
CCOC(=O)c1c([N+](=O)[O-])c(C)[nH]c(=O)c1C#N	3	94	98	0	i
COc1cc(-c2nc3ccccn3c2/N=C/c2cccc(OC)c2O)ccc1O	-11	93	104	6	+
COc1cccc(CNc2nc3nc(C)cc(C)n3n2)c1	3	104	101	4	+
Cc1cccc(NC(=O)c2ccc3c(Cl)c4c(nc3c2)CCCC4)n1	2	103	107	2	i
Cc1ccc(S(=O)(=O)CC(=O)N2CCN(c3ccccc3F)CC2)cc1	-4	98	101	2	+
